Results published in the supplement of paper PMC9446081.
± gives the standard deviation of the averaged measurements.

Assays:
Test in all cases: relative enzymatic activity vs untreated control (fraction); higher = less inhibition
Settings in all cases: 100 µM; incubation time: 2 h at 37 C
DNA gyrase = tested on: DNA gyrase
Method: (§1)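 In vitro enzymatic inhibition assays (ProFoldin kits) for 12 purified essential E. coli enzymes or complexes, each treated with 218 active antibacterial compounds at 100 µM for 2 h at 37°C. Read-outs were fluorescence or absorbance (phosphate detection, dye binding), converted to activity via standard curves and expressed relative to untreated DMSO controls.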

DNA helicase = DNA helicase (UniProt P0ACB1)
DNA helicase, sequence (P0ACB1 whole entry): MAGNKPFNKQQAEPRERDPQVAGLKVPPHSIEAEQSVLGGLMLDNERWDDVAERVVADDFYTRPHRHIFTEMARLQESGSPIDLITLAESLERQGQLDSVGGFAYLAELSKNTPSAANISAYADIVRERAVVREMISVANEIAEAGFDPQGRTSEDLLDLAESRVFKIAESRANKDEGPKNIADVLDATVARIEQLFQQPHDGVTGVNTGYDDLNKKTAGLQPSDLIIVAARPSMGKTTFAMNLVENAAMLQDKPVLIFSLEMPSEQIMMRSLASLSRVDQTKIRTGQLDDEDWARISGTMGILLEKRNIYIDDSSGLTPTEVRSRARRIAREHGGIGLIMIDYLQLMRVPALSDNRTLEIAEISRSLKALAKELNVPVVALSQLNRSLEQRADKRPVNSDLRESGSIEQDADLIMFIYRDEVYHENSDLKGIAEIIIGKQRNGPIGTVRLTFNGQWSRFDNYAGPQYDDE
Method: as §1

DNA ligase = DNA ligase (UniProt B1XA82)
DNA ligase, sequence (B1XA82 whole entry): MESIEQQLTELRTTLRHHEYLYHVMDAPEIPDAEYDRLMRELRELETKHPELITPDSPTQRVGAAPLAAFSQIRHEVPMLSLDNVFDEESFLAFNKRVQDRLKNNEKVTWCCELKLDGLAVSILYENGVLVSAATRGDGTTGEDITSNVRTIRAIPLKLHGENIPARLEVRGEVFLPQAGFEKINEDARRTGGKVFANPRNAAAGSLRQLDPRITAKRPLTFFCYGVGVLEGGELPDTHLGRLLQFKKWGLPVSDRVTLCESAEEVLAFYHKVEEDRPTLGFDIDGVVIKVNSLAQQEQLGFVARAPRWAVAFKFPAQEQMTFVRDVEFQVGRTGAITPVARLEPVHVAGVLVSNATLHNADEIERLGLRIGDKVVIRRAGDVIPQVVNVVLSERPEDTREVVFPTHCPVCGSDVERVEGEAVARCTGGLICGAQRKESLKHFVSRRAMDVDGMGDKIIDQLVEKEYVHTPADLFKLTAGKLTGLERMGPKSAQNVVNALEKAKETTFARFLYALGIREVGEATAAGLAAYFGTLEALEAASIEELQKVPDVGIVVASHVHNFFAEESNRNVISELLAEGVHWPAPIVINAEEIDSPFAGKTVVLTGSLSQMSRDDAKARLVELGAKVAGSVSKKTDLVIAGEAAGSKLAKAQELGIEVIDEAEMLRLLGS
Method: as §1

DNA polymerase = DNA polymerase (UniProt P10443)
DNA polymerase, sequence (P10443 whole entry): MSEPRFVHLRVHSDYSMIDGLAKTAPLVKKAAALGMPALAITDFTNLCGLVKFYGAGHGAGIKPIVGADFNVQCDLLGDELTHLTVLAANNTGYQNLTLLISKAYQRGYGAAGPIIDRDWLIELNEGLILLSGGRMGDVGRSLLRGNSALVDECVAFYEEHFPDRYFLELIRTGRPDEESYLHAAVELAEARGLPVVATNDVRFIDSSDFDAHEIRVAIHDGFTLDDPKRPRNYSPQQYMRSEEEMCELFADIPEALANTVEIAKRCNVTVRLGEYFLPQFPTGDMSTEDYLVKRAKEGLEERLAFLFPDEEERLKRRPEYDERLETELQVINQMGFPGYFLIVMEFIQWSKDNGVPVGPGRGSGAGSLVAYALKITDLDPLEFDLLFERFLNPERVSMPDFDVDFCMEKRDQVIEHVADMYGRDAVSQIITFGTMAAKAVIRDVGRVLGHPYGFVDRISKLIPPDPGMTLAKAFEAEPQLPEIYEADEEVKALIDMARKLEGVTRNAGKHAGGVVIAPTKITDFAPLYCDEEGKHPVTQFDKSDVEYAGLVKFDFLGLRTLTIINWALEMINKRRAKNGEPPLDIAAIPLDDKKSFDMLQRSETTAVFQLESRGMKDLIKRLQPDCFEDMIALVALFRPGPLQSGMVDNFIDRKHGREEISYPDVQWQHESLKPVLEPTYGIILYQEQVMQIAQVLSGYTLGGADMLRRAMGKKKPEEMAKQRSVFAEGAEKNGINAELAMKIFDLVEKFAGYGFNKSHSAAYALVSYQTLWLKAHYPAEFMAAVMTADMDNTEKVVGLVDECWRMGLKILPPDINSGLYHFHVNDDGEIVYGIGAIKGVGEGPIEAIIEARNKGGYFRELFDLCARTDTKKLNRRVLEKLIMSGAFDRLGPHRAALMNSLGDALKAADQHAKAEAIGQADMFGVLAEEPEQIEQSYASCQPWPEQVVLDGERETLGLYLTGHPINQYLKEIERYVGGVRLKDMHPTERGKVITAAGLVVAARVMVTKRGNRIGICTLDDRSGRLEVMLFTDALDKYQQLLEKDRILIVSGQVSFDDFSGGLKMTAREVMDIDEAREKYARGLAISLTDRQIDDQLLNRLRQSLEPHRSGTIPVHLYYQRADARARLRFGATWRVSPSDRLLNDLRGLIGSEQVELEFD
Method: as §1

DNA primase = DNA primase (UniProt P0ABS7)
DNA primase, sequence (P0ABS7 whole entry): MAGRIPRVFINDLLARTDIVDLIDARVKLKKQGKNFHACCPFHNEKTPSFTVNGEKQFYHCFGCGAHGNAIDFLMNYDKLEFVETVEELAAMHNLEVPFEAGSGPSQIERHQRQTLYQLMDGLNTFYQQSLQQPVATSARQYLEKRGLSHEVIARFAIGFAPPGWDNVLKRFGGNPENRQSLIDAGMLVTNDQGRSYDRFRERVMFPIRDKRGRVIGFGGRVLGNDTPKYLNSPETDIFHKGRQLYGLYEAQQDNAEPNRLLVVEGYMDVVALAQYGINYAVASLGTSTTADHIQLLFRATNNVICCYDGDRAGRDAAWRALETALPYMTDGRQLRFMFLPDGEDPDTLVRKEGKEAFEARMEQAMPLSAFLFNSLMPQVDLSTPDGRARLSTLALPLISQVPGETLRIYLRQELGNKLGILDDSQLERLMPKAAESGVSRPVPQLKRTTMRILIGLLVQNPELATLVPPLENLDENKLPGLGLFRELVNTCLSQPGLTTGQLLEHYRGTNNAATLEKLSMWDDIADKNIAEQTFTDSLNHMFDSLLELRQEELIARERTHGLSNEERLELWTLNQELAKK
Method: as §1

GlmU = GlmU (UniProt A7ZTU1)
GlmU, sequence (A7ZTU1 whole entry, looked up): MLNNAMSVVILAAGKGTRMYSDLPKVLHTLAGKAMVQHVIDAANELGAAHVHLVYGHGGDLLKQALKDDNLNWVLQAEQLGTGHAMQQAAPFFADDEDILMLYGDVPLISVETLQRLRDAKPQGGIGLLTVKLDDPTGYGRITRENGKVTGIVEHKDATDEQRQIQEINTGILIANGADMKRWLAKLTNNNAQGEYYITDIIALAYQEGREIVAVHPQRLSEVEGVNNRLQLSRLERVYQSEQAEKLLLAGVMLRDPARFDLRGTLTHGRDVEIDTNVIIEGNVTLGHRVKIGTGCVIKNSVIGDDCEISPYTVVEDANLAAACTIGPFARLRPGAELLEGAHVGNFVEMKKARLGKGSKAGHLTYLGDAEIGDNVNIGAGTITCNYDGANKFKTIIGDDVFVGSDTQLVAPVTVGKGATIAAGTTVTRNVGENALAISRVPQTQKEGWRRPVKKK
Method: as §1

Guanlyate kinase = Guanlyate kinase (UniProt Q0TBG1)
Guanlyate kinase, sequence (Q0TBG1 whole entry): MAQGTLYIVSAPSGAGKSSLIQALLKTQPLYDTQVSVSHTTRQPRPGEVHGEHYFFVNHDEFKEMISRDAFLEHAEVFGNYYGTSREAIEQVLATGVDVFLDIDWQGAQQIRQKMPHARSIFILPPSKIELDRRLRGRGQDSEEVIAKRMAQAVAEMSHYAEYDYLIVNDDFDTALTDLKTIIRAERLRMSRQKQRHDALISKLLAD
Method: as §1

MurA = MurA (UniProt Q3YX52)
MurA, sequence (Q3YX52 whole entry): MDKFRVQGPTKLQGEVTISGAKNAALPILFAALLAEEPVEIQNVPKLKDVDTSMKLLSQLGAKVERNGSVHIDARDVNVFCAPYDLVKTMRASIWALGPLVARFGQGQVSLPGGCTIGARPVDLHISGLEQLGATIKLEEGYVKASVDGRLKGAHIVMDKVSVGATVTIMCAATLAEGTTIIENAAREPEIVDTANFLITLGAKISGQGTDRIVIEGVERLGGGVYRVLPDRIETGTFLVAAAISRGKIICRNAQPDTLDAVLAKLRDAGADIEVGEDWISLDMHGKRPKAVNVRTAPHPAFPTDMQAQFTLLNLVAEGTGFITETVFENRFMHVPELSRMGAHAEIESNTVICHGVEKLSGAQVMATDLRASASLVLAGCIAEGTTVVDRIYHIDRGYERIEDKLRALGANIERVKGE
Method: as §1

MurC = MurC (UniProt C4ZRI6)
MurC, sequence (C4ZRI6 whole entry, looked up): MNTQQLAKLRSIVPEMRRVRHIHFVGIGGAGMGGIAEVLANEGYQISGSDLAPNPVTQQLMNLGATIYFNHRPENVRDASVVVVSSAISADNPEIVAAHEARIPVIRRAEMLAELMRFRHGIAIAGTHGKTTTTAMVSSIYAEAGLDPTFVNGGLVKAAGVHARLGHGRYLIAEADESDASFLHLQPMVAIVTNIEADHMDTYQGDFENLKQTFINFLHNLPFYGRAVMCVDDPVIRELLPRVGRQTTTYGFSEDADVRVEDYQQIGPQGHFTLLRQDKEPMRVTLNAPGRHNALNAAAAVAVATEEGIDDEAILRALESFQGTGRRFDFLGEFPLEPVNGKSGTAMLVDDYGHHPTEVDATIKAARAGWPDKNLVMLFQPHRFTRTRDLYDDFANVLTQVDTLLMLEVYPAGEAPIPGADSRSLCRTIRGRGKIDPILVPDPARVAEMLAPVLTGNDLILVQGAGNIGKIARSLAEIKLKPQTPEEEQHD
Method: as §1

MurD = molecular target: T1, MurD (UniProt P14900)
T1 sequence (whole entry): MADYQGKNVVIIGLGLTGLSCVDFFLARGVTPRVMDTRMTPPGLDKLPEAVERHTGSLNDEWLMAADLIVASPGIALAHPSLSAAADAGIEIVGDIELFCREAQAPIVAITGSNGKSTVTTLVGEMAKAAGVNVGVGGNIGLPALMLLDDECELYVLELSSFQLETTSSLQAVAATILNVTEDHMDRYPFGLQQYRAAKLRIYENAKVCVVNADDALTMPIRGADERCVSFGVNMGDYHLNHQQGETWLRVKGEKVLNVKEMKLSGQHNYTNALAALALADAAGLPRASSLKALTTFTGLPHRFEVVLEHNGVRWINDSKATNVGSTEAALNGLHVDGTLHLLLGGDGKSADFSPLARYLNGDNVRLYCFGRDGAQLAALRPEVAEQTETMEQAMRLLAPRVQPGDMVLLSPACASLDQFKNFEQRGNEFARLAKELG
Method: as §1

MurF = molecular target: T2, MurF (UniProt P11880)
T2 sequence (whole entry): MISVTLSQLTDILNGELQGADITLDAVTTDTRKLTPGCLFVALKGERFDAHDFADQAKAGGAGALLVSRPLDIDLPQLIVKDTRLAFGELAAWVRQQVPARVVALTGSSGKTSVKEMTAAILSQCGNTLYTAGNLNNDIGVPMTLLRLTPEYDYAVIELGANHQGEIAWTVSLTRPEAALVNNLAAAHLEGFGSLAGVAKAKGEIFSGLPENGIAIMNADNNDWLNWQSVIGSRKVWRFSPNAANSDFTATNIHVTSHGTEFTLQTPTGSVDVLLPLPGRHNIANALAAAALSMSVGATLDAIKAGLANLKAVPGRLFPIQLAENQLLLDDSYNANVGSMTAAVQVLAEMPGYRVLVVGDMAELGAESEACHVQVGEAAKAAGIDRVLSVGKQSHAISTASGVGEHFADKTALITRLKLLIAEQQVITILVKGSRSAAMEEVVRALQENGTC
Method: as §1

RNA polymerase = tested on: RNA polymerase
Method: as §1

Row | Compound | relative enzymatic activity (DNA gyrase) | relative enzymatic activity (DNA helicase) | relative enzymatic activity (DNA ligase) | relative enzymatic activity (DNA polymerase) | relative enzymatic activity (DNA primase) | relative enzymatic activity (GlmU) | relative enzymatic activity (Guanlyate kinase) | relative enzymatic activity (MurA) | relative enzymatic activity (MurC) | relative enzymatic activity (MurD) | relative enzymatic activity (MurF) | relative enzymatic activity (RNA polymerase)
1 | Nc1nc(C(=CCC(=O)O)C(=O)NC2C(=O)N3C(C(=O)O)=CCSC23)cs1 (stereo unspecified) | 0.16 ± 0.14 | 0.257 ± 0.0059 | 1.1 ± 0.24 | 0.742 ± 0.27 | 0.682 ± 0.082 | 0.934 ± 0.01 | 0.901 ± 0.03 | 0.0583 ± 0.02 | 0.885 ± 0.2 | 0.575 ± 0.39 | 0.958 ± 0.24 | 0.292 ± 0.037
2 | Cl.O=C(O)c1cn(-c2ccc(F)cc2)c2cc(N3CCNCC3)c(F)cc2c1=O | 0.0194 ± 0.027 | 0.484 ± 0.099 | 1.18 ± 0.41 | 1.19 ± 0.31 | 0.688 ± 0.12 | 0.955 ± 0.031 | 0.73 ± 0.11 | 0.698 ± 0.044 | 0.836 ± 0.012 | 0.595 ± 0.41 | 0.919 ± 0.24 | 0.228 ± 0.089
3 | Cc1cc(=O)c(C(=O)N[C@@H](C(=O)N[C@@H]2C(=O)N3C(C(=O)O)=C(CSc4nnnn4C)CS[C@H]23)c2ccc(O)cc2)c[nH]1 | 0.759 ± 0.035 | 0.278 ± 0.28 | 0.862 ± 0.016 | 1.08 ± 0.15 | 0.766 ± 0.023 | 0.919 ± 0.03 | 0.946 ± 0.015 | 0.116 ± 0.018 | 1.18 ± 0.11 | 0.634 ± 0.44 | 0.92 ± 0.2 | 0.505 ± 0.5
4 | Cc1oc(=O)oc1CN1CCN(c2cc3c(cc2F)c(=O)c(C(=O)O)c2n3C(C)S2)CC1 (stereo unspecified) | 0.0525 ± 0.074 | 0.431 ± 0.01 | 1.19 ± 0.31 | 1.23 ± 0.25 | 0.852 ± 0.0094 | 0.942 ± 0.024 | 1.12 ± 0.12 | 0.452 ± 0.31 | – | 0.586 ± 0.4 | 0.963 ± 0.18 | 0.842 ± 0.022
5 | Cc1cc(C(C)(C)CC(C)(C)C)ccc1OCCOCC[N+](C)(C)Cc1ccccc1.[Cl-] | 0.0681 ± 0.096 | 0.0148 ± 0.0016 | 1.09 ± 0.19 | 0.247 ± 0.011 | 0.55 ± 0.034 | 0.409 ± 0.4 | 0.428 ± 0.034 | 0.0365 ± 0.0028 | 0.647 ± 0.59 | 0.0983 ± 0.021 | 0.477 ± 0.33 | 0.664 ± 0.036
6 | CCCCCCCCCCCCC[N+](C)(C)Cc1ccccc1.O.[Cl-] | 0.0515 ± 0.073 | 0.0193 ± 0.00021 | 0.811 ± 0.32 | 0.208 ± 0.0053 | 0.482 ± 0.019 | 0.157 ± 0.036 | 0.171 ± 0.062 | 0.051 ± 0.015 | – | 0.115 ± 0.035 | 0.102 ± 0.021 | 0.32 ± 0.068
7 | COC1=C(N)C(=O)c2nc(-c3nc(C(=O)O)c(C)c(-c4ccc(OC)c(OC)c4O)c3N)ccc2C1=O | 0.611 ± 0.34 | 0.19 ± 0.014 | 0.732 ± 0.11 | 1.03 ± 0.48 | 0.602 ± 0.05 | 0.789 ± 0.23 | 0.6758 ± 0.0058 | 0.072 ± 0.019 | – | 0.596 ± 0.39 | 1 ± 0.23 | 0.291 ± 0.026
8 | N[C@@H](C(=O)N[C@@H]1C(=O)N2C(C(=O)O)=C(Cl)CC[C@H]12)c1ccccc1 | 0.732 ± 0.43 | 0.524 ± 0.089 | 0.931 ± 0.12 | 1.03 ± 0.087 | 0.831 ± 0.025 | 1 ± 0.036 | 0.943 ± 0.061 | 0.582 ± 0.21 | – | 0.603 ± 0.4 | 0.963 ± 0.22 | 0.811 ± 0.13
9 | COC1(NC(=O)C2SC(=C(C(N)=O)C(=O)O)S2)C(=O)N2C(C(=O)O)=C(CSc3nnnn3C)CSC21 (stereo unspecified) | 0.705 ± 0.46 | 0.463 ± 0.027 | 1.47 ± 0.23 | 1.18 ± 0.25 | 0.683 ± 0.18 | 0.99 ± 0.066 | 0.994 ± 0.02 | 0.0627 ± 0.021 | – | 0.618 ± 0.43 | 0.974 ± 0.2 | 0.871 ± 0.07
10 | CCC(C)C1NC(=O)C(CCNCS(=O)(=O)[O-])NC(=O)C(NC(=O)C(CCNCS(=O)(=O)[O-])NC(=O)C(NC(=O)C(CCNCS(=O)(=O)[O-])NC(=O)CCCCC(C)C)C(C)O)CCNC(=O)C(C(C)O)NC(=O)C(CCNCS(=O)(=O)[O-])NC(=O)C(CCNCS(=O)(=O)[O-])NC(=O)C(C(C)CC)NC1=O.[Na+].[Na+].[Na+].[Na+].[Na+] (stereo unspecified) | 1.1 ± 0.088 | 0.615 ± 0.27 | 1.08 ± 0.17 | 1.32 ± 0.34 | 0.766 ± 0.23 | 0.983 ± 0.022 | 1 ± 0.023 | 0.564 ± 0.14 | – | 0.591 ± 0.39 | 1.03 ± 0.3 | 0.919 ± 0.029
11 | CC(=O)On1cc(F)c(=O)[nH]c1=O | 0.636 ± 0.53 | 0.603 ± 0.23 | 0.979 ± 0.23 | 1.03 ± 0.18 | 0.765 ± 0.056 | 0.977 ± 0.015 | 0.859 ± 0.015 | 0.673 ± 0.096 | – | 0.464 ± 0.59 | 0.933 ± 0.22 | 0.746 ± 0.13
12 | C[C@H]1[C@H](NC(=O)/C(=N\OC(C)(C)C(=O)O)c2csc(N)n2)C(=O)N1S(=O)(=O)O | 0.898 ± 0.25 | 0.534 ± 0.15 | 0.815 ± 0.086 | 1.23 ± 0.28 | 0.8444 ± 0.0011 | 1.04 ± 0.031 | 1.04 ± 0.021 | 0.47 ± 0.14 | – | 0.623 ± 0.45 | 1.13 ± 0.55 | 0.869 ± 0.072
13 | CCOC(=O)OC(C)OC(=O)C1N2C(=O)C(NC(=O)C(N)c3ccccc3)C2SC1(C)C.Cl (stereo unspecified) | 0.992 ± 0.22 | 0.463 ± 0.04 | 0.901 ± 0.089 | 1.09 ± 0.16 | 0.841 ± 0.011 | 1.04 ± 0.033 | 0.975 ± 0.026 | 0.82 ± 0.1 | – | 0.598 ± 0.42 | 0.981 ± 0.23 | 0.803 ± 0.031
14 | O=C1CN(/N=C/c2ccc([N+](=O)[O-])o2)C(=O)N1 | 0.715 ± 0.42 | 0.621 ± 0.24 | 0.855 ± 0.16 | 0.649 ± 0.36 | 0.764 ± 0.037 | 0.999 ± 0.044 | 0.842 ± 0.048 | 0.665 ± 0.11 | – | 0.481 ± 0.61 | 0.963 ± 0.21 | 0.745 ± 0.068
15 | CN1CCN(c2cc3c(cc2F)c(=O)c(C(=O)O)cn3-c2ccc(F)cc2)CC1.Cl | 0.0325 ± 0.046 | 0.445 ± 0.075 | 1.46 ± 0.11 | 1.3 ± 0.33 | 0.681 ± 0.17 | 0.957 ± 0.011 | 0.9286 ± 0.0092 | 0.593 ± 0.055 | – | 0.566 ± 0.37 | 0.959 ± 0.17 | 0.929 ± 0.056
16 | NC[C@H]1O[C@H](O[C@H]2[C@H](O)[C@@H](O[C@H]3O[C@H](CO)[C@@H](O)[C@H](N)[C@H]3O)[C@H](N)C[C@@H]2N)[C@H](N)C[C@@H]1O | 0.902 ± 0.18 | 0.378 ± 0.22 | 0.91 ± 0.034 | 1.19 ± 0.21 | 0.572 ± 0.14 | 1.02 ± 0.033 | 0.443 ± 0.1 | 0.747 ± 0.093 | – | 0.609 ± 0.42 | 0.956 ± 0.23 | 0.906 ± 0.048
17 | CN(C)c1cc(CNCC(C)(C)C)c(O)c2c1C[C@H]1C[C@H]3[C@H](N(C)C)C(=O)[C@H](C(N)=O)C(=O)[C@@]3(O)C(=O)[C@@H]1C2=O | 0.256 ± 0.0049 | 0.355 ± 0.04 | 0.862 ± 0.018 | 1.09 ± 0.3 | 0.671 ± 0.07 | 0.9877 ± 0.0037 | 0.49613 ± 0.0003 | 0.133 ± 0.025 | – | 0.578 ± 0.38 | 1.23 ± 0.068 | 0.289 ± 0.1
